Each structure is given as a SMILES string. Where “and” joins values, the source holds several entries; their conditions need not be identical. Equal entries are not always repeated. Inconclusive results are not listed. Some structures have more than one record in an assay (separate samples or runs), and their calls can disagree. Calls of active or inactive are those of the source. Unless noted, calls come from the whole dose curve; as a rule, active = well fitted curve in the direction sought with a large enough effect in the repeat runs; inconclusive = weak or mixed curves; inactive = no such curve, though single readings can be large; an effect the other way counts as inactive or inconclusive.

Assay [1] can be described thus: qHTS assay to identify small molecule agonists of the vitamin D receptor (VDR) signaling pathway - cell viability counter screen (AID 743224). Note: series mostly up to about 63 µM; nearly all actives have a fitted effect of over 50% in size. In short, it runs like this:
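In parallel with the bla FRET readout, cytotoxicity toward VDR-bla cells after 16 h compound exposure was assessed by CellTiter-Glo, with luminescence recorded after a 30 min room-temperature incubation.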
A general note: In qHTS, concentration-response curves come from the screen itself.

Assay [2] in a line: qHTS assay to identify small molecule antagonists of the vitamin D receptor (VDR) signaling pathway - cell viability counter screen (AID 743225). Note: nearly all actives have a fitted effect of over 50% in size. In short, it runs like this:
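HEK293T VDR-bla; cpd + 1a,25-(OH)2D3 3 nM final, 16 h 37C/5% CO2; B/G FRET substrate 2 h RT; then CellTiter-Glo 30 min RT, luminescence.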

Assay [3] in a line: qHTS assay to identify small molecule agonists of the NFkB signaling pathway (AID 1159509; active = well fitted curve in the direction sought with a large enough effect in the signal ratio in the repeat runs, not every such curve was filed as active; the % refers to the signal ratio; note: series mostly up to about 61 µM). In short, it runs like this:
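Readout: FRET fluorescence, 405 nm excitation, 460/530 nm emission; beta-lactamase expression disrupts FRET. Cells: ME-180 stably carrying NF-kB-driven bla reporter. Compound exposure 5 hr, 37 C, 5% CO2.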

A short description of assay [4]: qHTS assay to identify small molecule agonists of the NFkB signaling pathway - cell viability counter screen (AID 1159515; calls by dose curve; note: series mostly up to about 61 µM; nearly all actives have a fitted effect of over 55% in size). The procedure, abridged: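 Plate 2,000 NFkB-bla ME-180 cells/well; incubate overnight. Add compounds, 5 hr at 37 C. Add FRET substrate, 1.5 hr RT. Add CellTiter-Glo, 30 min RT; read luminescence.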
A short description of assay [5]: qHTS assay to identify small molecule agonists of the endoplasmic reticulum stress response signaling pathway (AID 1159516; active = well fitted activation curve with a large enough effect in the signal ratio in the repeat runs, not every such curve was filed as active; the % refers to the signal ratio). The procedure, abridged: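 Beta-lactamase expression from the ER stress response element in HeLa reporter cells is quantified with the LiveBLAzer B/G FRET substrate, read at 405 nm excitation after 2 hr at room temperature, following 5 hr compound treatment at 37 C.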

Assay [6] can be described thus: qHTS assay to identify small molecule agonists of the endoplasmic reticulum stress response signaling pathway - cell viability counter screen (AID 1159517; calls by dose curve; note: nearly all actives have a fitted effect of over 50% in size; note: potency is the fitted concentration of half-maximal effect). The procedure, abridged: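 Cytotoxicity of test compounds toward ESRE-bla HeLa cells was assessed after 5 hr exposure. The luminescent CellTiter-Glo signal was measured 30 min after reagent addition.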
Assay [7] addresses Nuclear receptor ROR-gamma (Homo sapiens) (UniProt P51449). Nature of the assay: qHTS assay to identify small molecule antagonists of the retinoid-related orphan receptor gamma (ROR-gamma) signaling pathway (AID 1159521; note: nearly all actives have a fitted effect of over 50% in size; note: potency is the fitted concentration of half-maximal effect). In short, it runs like this:
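Cells were plated, rested 4 h at 37 C, exposed to compounds for 2 h, then given 1 uM final doxycycline hyclate to induce RORγ expression. After 16 h, ONE-Glo luminescence from the ROR response element reporter was measured.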

Assay [8] is described as follows: qHTS assay to identify small molecule agonists of the AP-1 signaling pathway - cell viability counter screen (AID 1159525; calls by dose curve; note: nearly all actives have a fitted effect of over 55% in size). In short, it runs like this:
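Each titration point was normalised to DMSO and tetra n-octyl ammonium bromide controls. The read was Cell Titer Glo luminescence after 30 min at RT, following 5 h compound exposure of ME-180 AP-1-bla cells at 37 °C.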

The nature of assay [9]: qHTS assay to identify small molecule agonists of the AP-1 signaling pathway (AID 1159526; calls by dose curve).
Assay [10] concerns the target Retinoic acid receptor RXR-alpha (Homo sapiens) (UniProt P19793). In words: qHTS assay to identify small molecule agonists of the RXR signaling pathway (AID 1159527; calls by dose curve; note: nearly all actives have a fitted effect of over 35% in size). The procedure, abridged: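 Cells plated at 2,000/well, rested 5 hr at 37 C, pin-dosed with DMSO compound solutions, incubated 16 hr, then loaded with B/G FRET substrate for 2 hr at RT before dual-emission fluorescence reading.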

The nature of assay [11]: qHTS assay to identify small molecule agonists of the RXR signaling pathway - cell viability counter screen (AID 1159529). Note: nearly all actives have a fitted effect of over 50% in size. Note: potency is the fitted concentration of half-maximal effect. In short, it runs like this:
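Steps: seed RXR-alpha-UAS-bla HEK 293T cells in assay medium containing 2% charcoal-stripped FBS; incubate 5 hr; add compounds in DMSO; incubate 16 hr at 37 C; after the bla read, add CellTiter-Glo and read luminescence at 30 min.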

Assay [12] can be described thus: qHTS assay to identify small molecule antagonists of the retinoid acid receptor (RAR) signaling pathway - cell viability counter screen (AID 1159551). Note: nearly all actives have a fitted effect of over 35% in size. Note: potency is the fitted concentration of half-maximal effect. The procedure, abridged:
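Viability of C3RL4 cells is quantified from ATP by luminescence after 6 h treatment at 37 C with compounds and 1 uM retinol.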

The nature of assay [13]: qHTS assay to identify small molecule antagonists of the retinoic acid receptor (RAR) signaling pathway (AID 1159552; note: nearly all actives have a fitted effect of over 50% in size; note: potency is the fitted concentration of half-maximal effect). The procedure, abridged: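 Retinol at 1 uM final stimulated RARE-luciferase expression in C3RL4 cells exposed to test compounds for 6 hr at 37 C. Reduced luminescence, read 30 min after detection reagent, indicated pathway antagonism.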
Assay [14] in a line: qHTS assay to identify small molecule agonists of the retinoic acid receptor (RAR) signaling pathway (AID 1159553). Note: potency is the fitted concentration of half-maximal effect. In short, it runs like this:
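Compounds dissolved in DMSO were pinned onto C3RL4 cells seeded the previous day, and plates were held 6 hr at 37 C. RARE-driven luciferase output was then read by luminescence.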

Assay [15] can be described thus: qHTS assay to identify small molecule antagonists of the retinoid-related orphan receptor gamma (ROR-gamma) signaling pathway - cell viability counter screen (AID 1159520). Note: nearly all actives have a fitted effect of over 50% in size. Note: potency is the fitted concentration of half-maximal effect. In short, it runs like this:
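Tet-on ROR gamma CHO cells (1,000/well) were plated 4 hr, given compounds in DMSO for 2 hr at 37 C, then induced with 1 uM final doxycycline for 16 hr. Viability was read as ATP by CellTiter-Glo luminescence after 30 min.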

Chain of Retinoic acid receptor RXR-alpha (Homo sapiens) (P19793 whole entry, looked up): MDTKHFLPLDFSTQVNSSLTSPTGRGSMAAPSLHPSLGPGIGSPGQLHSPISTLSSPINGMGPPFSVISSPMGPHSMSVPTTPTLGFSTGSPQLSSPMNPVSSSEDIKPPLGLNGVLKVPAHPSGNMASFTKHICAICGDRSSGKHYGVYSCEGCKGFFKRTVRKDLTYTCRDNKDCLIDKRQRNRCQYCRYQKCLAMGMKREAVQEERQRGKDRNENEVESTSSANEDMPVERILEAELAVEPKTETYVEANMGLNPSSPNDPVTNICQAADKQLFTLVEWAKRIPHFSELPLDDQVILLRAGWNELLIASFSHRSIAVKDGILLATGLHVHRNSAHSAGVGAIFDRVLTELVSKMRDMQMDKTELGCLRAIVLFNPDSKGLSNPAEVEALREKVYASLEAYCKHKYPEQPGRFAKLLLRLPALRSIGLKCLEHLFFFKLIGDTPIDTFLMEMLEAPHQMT

`O=C(O)c1ccc([N+](=O)[O-])cc1`: the Potency result in [1], in [2], in assay [6], in assay [7], in assay [8] and in [9] was “inactive” in each case. In addition, the Potency result in assay [10], in [11] and in [12] was “inactive” each time. Moreover, the molecule was classed as inactive in [3], in assay [4] and in assay [5].
As to `O=[N+]([O-])c1cc(N(CCO)CCO)ccc1NCCO`, the Potency entry in assay [1], in assay [2], in [6], in assay [8], in assay [9] and in [10] was “inactive” each time. Besides, the Potency entry in assay [11] and in [14] was “inactive” throughout. The outcome in assay [3], in assay [4] and in [5] was inactive. The Potency in assay [12] was 48.5 µM (active) and 48.6 µM (active); in assay [13] it was 30.6 µM (active).
In the case of `CCCCC(CC)COC(C)=O` (stereo unspecified), the Potency entry in [1], in assay [2], in assay [6], in assay [8], in assay [9] and in assay [10] was “inactive” in each case. Also, the Potency entry in [11], in assay [12], in [13] and in [14] was “inactive” each time. The outcome in assay [3], in [4] and in [5] was inactive.
As for `ClC1=C(Cl)C(Cl)(Cl)C(Cl)=C1Cl`, the Potency result in [1], in assay [2], in assay [8], in [9], in assay [10] and in assay [11] was “inactive” throughout. The Potency entry in assay [12] and in [13] was “inactive” in each case. For the same molecule, the call in assay [3] and in assay [4] was inactive. In addition, the Potency is 27.7 µM (active) and 49 µM (active) in assay [6]; 7.74 µM (active) and 6.11 µM (active) in assay [15]; “inactive and 68.6 µM (active)” in assay [14].
Regarding `O=C(Oc1ccccc1)c1ccc(O)cc1`, the Potency entry in assay [1], in assay [2], in assay [6], in assay [8], in assay [9] and in [10] was “inactive” in each case. Moreover, the Potency entry in assay [11], in assay [12] and in [13] was “inactive” throughout. For the same molecule, the result in [3], in assay [4] and in assay [5] was inactive. In assay [14], the Potency is 19.4 µM (active) and 30.6 µM (active).
With `C=CC(=O)OCCCCCCCC(C)C`, the Potency result in assay [1], in assay [2], in [6], in [8], in assay [9] and in assay [10] was “inactive” each time. Besides, the Potency entry in [11], in [12], in assay [13] and in assay [14] was “inactive” throughout. Moreover, the call in assay [3], in [4] and in assay [5] was inactive.
Take `CC(=O)Nc1ccc(C(=O)O)cc1`: the Potency result in [1], in assay [2], in assay [6], in assay [8], in assay [9] and in [10] was “inactive” throughout. For the same molecule, the Potency result in [11], in assay [12], in [13] and in [14] was “inactive” in each case. The call in assay [3], in assay [4] and in assay [5] was inactive.
As to `Cc1ccc(C(=O)O)o1`, the Potency result in [1], in [2], in assay [6], in [7], in assay [8] and in [9] was “inactive” throughout. Moreover, the Potency entry in assay [11] and in assay [12] was “inactive” in each case. The outcome in assay [3], in assay [4] and in assay [5] was inactive.
In the case of `c1ccc2[nH]cnc2c1`, the Potency result in assay [1], in [2], in [6], in assay [8], in [9] and in assay [10] was “inactive” in each case. In addition, the Potency result in assay [11], in assay [12], in assay [13] and in assay [14] was “inactive” in each case. Further, the outcome in [3], in assay [4] and in [5] was inactive.
With `Cc1cc(O)cc(C)c1Cl`, the Potency entry in assay [1], in [2], in assay [6], in assay [8], in assay [9] and in assay [10] was “inactive” each time. Also, the Potency entry in [11], in assay [12], in [13] and in assay [14] was “inactive” in each case. The molecule was classed as inactive in assay [3], in [4] and in assay [5].
Turning to `Cc1cc(=O)[nH]c(C(C)C)n1`, the Potency entry in assay [1], in [2], in [6], in [8], in [9] and in assay [10] was “inactive” throughout. The Potency result in assay [11], in assay [12], in [13] and in assay [14] was “inactive” each time. The molecule was called inactive in assay [3], in assay [4] and in assay [5].
As for `O=C(c1ccc(O)cc1)c1ccc(O)cc1O`, the Potency result in [1], in [2], in assay [6], in assay [8], in assay [9] and in [13] was “inactive” each time. The Potency entry in [14] is “inactive”. Also, the outcome in assay [3], in assay [4] and in [5] was inactive.
In the case of `CCCCC(CC)C(=O)OCCOCCOCCOC(=O)C(CC)CCCC` (stereo unspecified), the Potency entry in assay [1], in assay [2], in assay [6], in [8], in assay [9] and in [10] was “inactive” each time. The Potency result in assay [11], in assay [12], in assay [13] and in assay [14] was “inactive” in each case. Moreover, the molecule was classed as inactive in assay [3], in [4] and in assay [5].
As to `CC(C)n1c(/C=C/[C@@H](O)C[C@@H](O)CC(=O)O)c(-c2ccc(F)cc2)c2ccccc21`, the Potency result in [1], in assay [2], in assay [6], in [8], in [9] and in assay [10] was “inactive” throughout. In addition, the Potency entry in assay [12] was “inactive”. The molecule was called inactive in assay [3], in assay [4] and in assay [5]. Moreover, in [7], the Potency was 486 nM (active) and 168 nM (active).
As for `CC1=CC[C@H]2C[C@@H]1C2(C)C`, the Potency result in assay [1], in assay [2], in [15], in assay [7], in [8] and in [9] was “inactive” in each case. Moreover, the Potency entry in assay [10], in assay [11], in assay [12], in assay [13] and in [14] was “inactive” each time. Also, the molecule was classed as inactive in [3], in assay [4] and in assay [5].
With `Oc1ccc2ccccc2c1N=Nc1ccccc1`, the Potency result in assay [1], in assay [2], in assay [6], in assay [8], in [10] and in assay [12] was “inactive” throughout. In [13], the Potency entry is “inactive”. Moreover, the molecule was called inactive in [3] and in [4]. The Potency in [14] was 12.2 µM (active).
`OCCOCCOCCOCCO`: the Potency entry in [1], in [2], in assay [6], in assay [8], in assay [9] and in assay [10] was “inactive” in each case. Also, the Potency entry in assay [11] and in assay [12] was “inactive” in each case. In addition, the molecule was classed as inactive in [3], in assay [4] and in [5].
Consider `OCC#CCO`, for which the Potency result in assay [1], in assay [2], in assay [6], in [7], in [8] and in assay [9] was “inactive” throughout. Moreover, the Potency entry in [10], in [11], in assay [12], in [13] and in assay [14] was “inactive” throughout. In addition, the call in assay [3] and in assay [4] was inactive. For the same molecule, the Potency entry in assay [15] was “inactive and 54.5 µM (active)”.
As for `COC(=O)c1ccccc1O`, the Potency result in assay [1], in assay [2], in [6], in assay [7], in assay [8] and in [9] was “inactive” each time. Besides, the Potency result in [12], in [13] and in assay [14] was “inactive” each time. Further, the outcome in [3], in assay [4] and in assay [5] was inactive. The Potency in assay [11] is 43.8 µM (active) and inactive.
